# From PubChem BioAssay AID2314 (National Center for Advancing Translational Sciences (NCATS), 2010)
# The whole screen tested about 300,000 compounds, of which about 37,000 (12%) were called active. This is one part of a sample in which actives are shown more often than they occur. No stated cut-off is given here; in the data, active means max response mostly above about 13% (no sharp cut-off); inactive means mostly below about 14%.
# Experiment: Cycloheximide Counterscreen for Small Molecule Inhibitors of Shiga Toxin; further: read at 38.3 µM for the half of the compounds with a filed dose; 0% is about no effect
# Conditions: cell reporter, cycloheximide protein synthesis inhibition counterscreen; hits give high values
row,SMILES,max response
1,C=CCN1C(=O)C(Cc2cccc(Cl)c2)S/C1=N/N=C/c1ccco1 (centres undefined),6.81% (inactive)
2,Nc1[nH][nH]c(=O)c1N=Nc1ccc2c(c1)OCO2,37.1% (active)
3,O=C(Cc1ccc(Cl)cc1)NC1CCS(=O)(=O)C1 (centres undefined),-0.92% (inactive)
4,COc1ccc(C(CC(=O)Nc2ccc(C)cc2)NC(=O)C(F)(F)F)cc1 (centres undefined),12.7% (active)
5,Cc1ccc2c(c1)N(C(=O)CCC(=O)NCc1cccnc1)CCO2,-2.33% (inactive)
6,CC1CCCN(CCOCCOc2ccccc2-c2ccccc2)C1 (centres undefined),-1.97% (inactive)
7,O=C(C[n+]1ccc2c(c1)nnn2-c1ccccc1)c1ccc(Cl)cc1,6.33% (inactive)
8,O=C(COC(=O)c1ccccn1)Nc1cccc2ccccc12,-1.89% (inactive)
9,Cc1cc2ccccn2c1C(=O)c1cccc(F)c1,-1.02% (inactive)
10,COc1ccc2cc(-c3[nH]ncc3CNCCn3nc(C)cc3C)ccc2c1,38.8% (active)
11,COc1ccccc1-c1cc(C(=O)N2CCCCC2)no1,59.2% (active)
12,CCc1ccccc1NC1c2ccccc2C(=O)N1c1cccnc1 (centres undefined),1.65% (inactive)
13,N=C1C(c2nc3ccccc3[nH]2)=C(O)CN1NC(=O)c1c[nH]c2ccccc12,6.82% (inactive)
14,CC(=O)C1=C(O)C(=O)N(c2ccc(Br)cc2)C1c1ccc([N+](=O)[O-])cc1 (centres undefined),-1.92% (inactive)
15,COc1cc(OC)cc(C(=O)NCC(=O)OCc2csc(-c3ccccc3)n2)c1,20.1% (active)
16,O=C(c1ccc[nH]c1=S)N1CCN(S(=O)(=O)c2ccc(Br)cc2Cl)CC1,-2.01% (inactive)
17,Cc1ccc(CN2CCC(N3CCC(C(=O)NCC4CCCO4)CC3)CC2)o1 (centres undefined),4.92% (inactive)
18,COc1ccccc1C(=O)Nc1nc2nc(-c3ccccc3)cc(=O)n2[nH]1,9.7% (inactive)
19,Cc1ccc(S(=O)(=O)NCC(=O)Nc2ccc3c(c2)OCCO3)cc1,6.27% (inactive)
20,COCCNC(=O)CSc1nc2sccc2c(=O)n1-c1ccccc1,-7.71% (inactive)
21,CCN(CC)Cc1c(C(=O)N/N=C/c2cccc(OCc3ccc(F)cc3)c2)nnn1-c1nonc1N,8.82% (inactive)
22,O=C(NNc1ccccc1Cl)C(O)(c1cccc(C(F)(F)F)c1)c1cccc(C(F)(F)F)c1,-4.75% (inactive)
23,CC(=N\NC(=O)c1cc(Br)ccc1O)/C(=N/O)C(=O)Nc1ccccc1,23.2% (active)
24,CCOC(=O)C1(Cc2cccc(OC)c2)CCN(C(C)COC)CC1 (centres undefined),12.7% (inactive)

row,SMILES,max response
1,CC(C)(C)c1ccc(Oc2ccc(N)cc2)cc1,-11.7% (inactive)
2,Fc1ccccc1CCNc1nnnn1-c1ccccc1,0.858% (inactive)
3,O=C(N/N=C/c1ccco1)c1ccc(NC(=O)C2CC2)cc1,2.6% (inactive)
4,CC1(C)C2CC=C(/C=N/NC(=O)c3ccc(Cl)cc3)C1C2 (centres undefined),10.5% (inactive)
5,COc1ccccc1NC(=O)COc1ccc(C(=O)OCC(=O)N(C(C)C)C(C)C)cc1OC,-3.62% (inactive)
6,O=C(NCCc1ccccc1)C1CCN(S(=O)(=O)c2ccc(Br)s2)CC1,11.9% (active)
7,C/C(=N\NC(=O)c1ccccc1C)c1ccc(N2CCOCC2)cc1,18.1% (active)
8,CCCCn1c(N)c(N(CCOC)C(=O)c2oc3ccc(OC)cc3c2C)c(=O)[nH]c1=O,-2.73% (inactive)
9,O=C(CN(C(=O)c1nsc(Cl)c1Cl)c1cccc(F)c1)NC1CCCC1,-1.97% (inactive)
10,FC(F)Oc1ccccc1C1CC(c2ccc(Br)s2)Nc2ncnn21 (centres undefined),-4.82% (inactive)
11,Cc1cc(C)n2nc(C(=O)N(C)C(c3ccccc3)c3ccccc3)nc2n1,-3.94% (inactive)
12,S=c1[nH]nc(-c2cc(-c3ccccc3)n[nH]2)n1/N=C/c1c2ccccc2cc2ccccc12,-3.32% (inactive)
13,COc1cc(N/C=C2\CC(=O)NC(C)=C2C#N)cc(OC)c1OC,-2.39% (inactive)
14,CC(C)(C)NC(=O)NC(=O)COC(=O)C1c2ccccc2Oc2ccccc21,0.419% (inactive)
15,CC(C)Oc1ccc(Oc2ccc(C(F)(F)F)cn2)cc1,10.2% (inactive)
16,CCOC(=O)N1CCN(S(=O)(=O)c2ccc(OC)cc2)CC1,-1.81% (inactive)
17,O=c1oc2ccccc2c(CNc2ccccc2)c1[N+](=O)[O-],-2.06% (inactive)
18,CC(C)C[C@H](NC(=O)N1CCn2c1nc1ccccc12)C(=O)NC1CC1,-12.6% (inactive)
19,Cc1ccnc(NC(=O)Cn2ccc([N+](=O)[O-])n2)c1,-1.7% (inactive)
20,COc1ccc(N2C(=O)c3ccccc3NC2c2ccc(OC)c(CN3CCOCC3)c2)cc1 (centres undefined),28.2% (active)
21,O=C(COC(=O)c1ccc(Cl)nc1)NCc1ccc2c(c1)OCO2,-4.58% (inactive)
22,CCN(C(=O)CN1C(=O)/C(=C/c2ccc(F)cc2)SC1=S)C1CCS(=O)(=O)C1 (centres undefined),-13.6% (inactive)
23,Cc1cc(NC(=O)CSc2nnnn2-c2ccc(F)cc2)no1,-1.5% (inactive)
24,O=C1/C(=C/c2cccs2)CCC1C1CCCC1 (centres undefined),29.4% (active)

row,SMILES,max response
1,CC1(C)CC(=O)CC2(C1)NCC(c1ccccc1Cl)c1c2[nH]c2ccccc12 (centres undefined),2.51% (inactive)
2,CC(C)c1nc2cc(C(=O)NC(C)c3cnn(C)c3)ccc2o1 (centres undefined),16.9% (active)
3,CN(CCC1CCOCC1)Cc1cn[nH]c1-c1ccc(-c2ccccc2)cc1,19% (active)
4,COc1cc2c(cc1OC)C(C)N(S(=O)(=O)c1cnc(Cl)c(Cl)c1)CC2 (centres undefined),11.2% (inactive)
5,CCOc1ccc(Br)cc1CSC(=N)N,-0.921% (inactive)
6,COc1ccc(C(=O)NC2CCN(C(=S)Nc3ccccc3)CC2)cc1,-4.48% (inactive)
7,COc1ccc(OC)c(C(C)NC(=S)Nc2ccc(S(=O)(=O)Nc3ncccn3)cc2)c1 (centres undefined),-0.745% (inactive)
8,CCC(=O)N1c2ccccc2NC2=C(C(=O)CCC2)C1c1ccco1 (centres undefined),-5.4% (inactive)
9,COc1ccnc2c1c(=O)n(Cc1cccc(F)c1)c(=O)n2C,6.46% (inactive)
10,Cc1ccc(S(=O)(=O)N(CC(=O)NN=C2CCN(C)CC2)c2ccc(F)cc2)cc1,-0.935% (inactive)
11,Cc1cc(-c2ccccc2)nc(N2CCC(C(=O)NC34CC5CC(CC(C5)C3)C4)CC2)n1,27.8% (active)
12,C=C1CCN(C(CC(C)C)C(=O)N2CCOCC2)S(=O)(=O)c2ccccc21 (centres undefined),4.95% (inactive)
13,COc1ccc(Cl)cc1C(=O)NNC(=S)NC(=O)/C=C/c1ccco1,0.62% (inactive)
14,O=C1C(=O)N(CC2COc3ccccc3O2)c2ccccc21 (centres undefined),-1.34% (inactive)
15,COc1cccc(NC(=O)CN2CCN(CC(=O)Nc3ccccc3Cl)CC2)c1,-0.686% (inactive)
16,O=C(NCCCN1CCCC1=O)C(=O)NCC1OCCN1S(=O)(=O)c1ccc(Br)cc1 (centres undefined),0.895% (inactive)
17,COc1ccc2oc(=O)cc(-c3cc4ccccc4o3)c2c1,4.74% (inactive)
18,Cc1nnc(SCc2ccc(C(=O)c3ccc(Cl)cc3)o2)n1-c1ccccc1,6.81% (inactive)
19,COC(=O)COc1ccc2c(=O)c(Oc3ccccc3Br)coc2c1,1.67% (inactive)
20,Cc1ccc(C(=O)Cn2cc([N+](=O)[O-])nc2C)cc1,-1.83% (inactive)
21,Cc1ccc(N/N=C2\COC(C)(C)CC2=O)cc1,73.1% (active)
22,Cc1cccn2c(=O)c3cc(C(=O)NCC4CCCO4)c(=N)n(Cc4ccc(F)cc4)c3nc12 (centres undefined),-1.9% (inactive)
23,COc1ccc(C(=O)Nc2ccccc2C(=O)N/N=C/c2ccc(O)c(OC)c2)cc1,-7.9% (inactive)
24,CCC1C(=O)c2ccccc2N(C)C1=O (centres undefined),-0.886% (inactive)

row,SMILES,max response
1,CCCCNC(=O)CSc1nnc(-c2ccco2)n1C,1.17% (inactive)
2,CCOC(=O)N1CCN(C(=O)c2cn(C)c3ccc(S(=O)(=O)N(CC)CC)cc3c2=O)CC1,-2.19% (inactive)
3,CC(C)=CCCC(C)CN1CCC(n2nccc2NC(=O)c2ccccc2)CC1 (centres undefined),-5.01% (inactive)
4,COc1ccccc1OCc1nnc(SCC(N)=O)n1-c1ccccc1,7.05% (inactive)
5,COc1ccc(-c2onc3ccc(C(C)=O)cc23)cc1,2.44% (inactive)
6,Cc1ccc(C(=O)NCC(=O)OCc2nnc(-c3ccccc3)o2)cc1,23.8% (active)
7,Cc1ccc(-c2cccc([C@H]3[C@@H]4C=CC[C@@H](C)[C@@H]4C(=O)N3Cc3ccccc3)c2)cc1,2.34% (inactive)
8,COC(=O)c1cc(-c2cccs2)nc2ccccc12,-2.85% (inactive)
9,CCOC(=O)c1nnn(-c2nonc2-n2cccc2)c1CN1CCC(C(=O)OCC)CC1,-2.67% (inactive)
10,COc1cc(NC(=O)CSc2ccc(-c3cccnc3)nn2)cc(OC)c1,-2.34% (inactive)
11,CCc1ccc(Oc2coc3cc(O)ccc3c2=O)cc1,31.5% (active)
12,COCCCNCCOCCOc1ccc(Cl)cc1Br,-3.84% (inactive)
13,CCOC(=O)c1c(NC(=O)CNC2CCCc3ccccc32)sc(C(N)=O)c1C (centres undefined),9.96% (inactive)
14,O=C(CN1CCC(NC(=O)Nc2ccccc2)CC1)Nc1cccc([N+](=O)[O-])c1,-2.36% (inactive)
15,CC(=O)c1sc(NC(=O)c2ccc(C)cc2)nc1C,54.3% (active)
16,Cc1ccc2c(c1)c1ncnc(N3CCc4ccccc4C3)c1n2C,42.1% (active)
17,CC(C)CC(O)C1CCN(C(=O)CCc2nnc(-c3ccc4c(c3)OCO4)o2)CC1 (centres undefined),13.8% (inactive)
18,O=C(Nc1ccc(F)cc1)c1cc2c(s1)CCCC2,34.8% (active)
19,COc1ccc(-c2[nH]ncc2CN(Cc2nccn2C)C(C)C)cc1F,0.417% (inactive)
20,O=C(c1cccc(N2CCCC2=O)c1)N1CCOCC1,-1.05% (inactive)
21,COc1cc(C(=O)N2CCN(C3CCC(C)CC3)CC2)cc(OC)c1OC (centres undefined),-0.901% (inactive)
22,CC(C)Oc1ccc(/C=C(\NC(=O)/C=C/c2ccco2)C(=O)NCCc2nc3ccccc3[nH]2)cc1,5.81% (inactive)
